Laboratory results reported in PubChem BioAssay.
Active and inactive are the calls of the source.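 How the source made its calls, unless noted: active means inhibition above 20% together with a positive visual image hit; inconclusive means visual image hit but inhibition not above 20%; inactive means no visual image hit.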

Assays:
[1] = inhibitors of TNFa-induced NFkB p65 translocation, primary screen, imaging, HUVEC, MLSMR starter and 10KST1 sets (AID 438); conditions: HUVEC TNFa-induced p65 nuclear translocation; cell count: measured here: nuclei count (cytotoxicity indicator), at 2.08 µM; inhibition: at 2 µM, stronger effect = higher value, 0% TNFa-plus-vehicle, 100% no-TNFa wells;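 further: compound added about 3h40 before a 20 min TNFalpha stimulation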;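 on inhibition: signal is the nuclear over cytoplasmic p65 intensity ratio per well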
[2] = reduction of polyQ htt aggregates in cells – imaging, exon1htt(103Q)mCFP cells, high-content imaging, primary screen (AID 483;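 active means visual image review flags a hit and inhibition of aggregation exceeds 20%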;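 further: compound exposure lasted 3 days before fixation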;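 on nuclei count: percent of the per-plate median nuclei count of sample wells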); conditions: exon1htt(103Q)mCFP cell line, aggregate imaging, at 2 µM; inhibition of aggregation: stronger effect = higher value; nuclei count: measured here: cell count, toxicity
[3] = endothelial E-selectin expression blockers – imaging, HUVEC, immunofluorescence, MLSMR starter and 10KST1 sets, primary screen (AID 487;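 active means visually confirmed hit in the image check and inhibition above 20%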;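 on inhibition: signal is fraction of cell area covered by stained E-selectin grains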;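 on nuclei count: 100% = median nuclei count of all wells on the same plate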); conditions: HUVEC TNFalpha-induced E-selectin immunofluorescence imaging, at 2 µM; inhibition: stronger effect = higher value; nuclei count: measured here: cell number, toxicity
[4] = target: Voltage-gated potassium channel subunit beta-2 (Rattus norvegicus) (UniProt P62483); assay: inhibitors of rat Kvbeta2 reductase activity – biochemical, NADPH fluorescence, primary screen (AID 622;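 active means fluorescence slope higher than the sample average by over 3 SD, cut at about -0.22 in these data, passing the limit was not always enough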;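 further: slope of raw intensity against log time taken from 70 to 1610 s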); conditions: recombinant KvBeta, 4-cyanobenzaldehyde reduction, at 10 µM, stronger effect = higher value
[5] = target: Voltage-gated potassium channel subunit beta-2 (Rattus norvegicus) (UniProt P62483); assay: enhancers of rat Kvbeta2 NADPH turnover – biochemical, NADPH fluorescence, primary screen (AID 623;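 active means NADPH fluorescence slope more negative than the mean of all samples by about 3 SD, 99.7% confidence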;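 further: fluorescence intensity change per second fitted from 20 to 320 s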); conditions: Recombinant KvBeta, NADPH fluorescence decrease slope, 10 min; at 10 µM; stronger effect = lower value
[6] = target: Alpha-2C adrenergic receptor (Homo sapiens) (UniProt P18825); assay: compounds altering alpha2C-coupled GIRK flux – cell-based, HEK293 alpha2C/GIRK1/2, thallium flux, primary screen (AID 624;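 active means fluorescence slope after compound addition differing from the mean of all screened samples at 99.7% confidence, in either direction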;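 further: slope of fluorescence ratio to pre-addition baseline per second over 15 to 24 s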); conditions: thallium flux BTC fluorescence, at 10 µM, actives lie on both sides
[7] = blockers of RIG-like receptor reporter activation – cell-based, Sendai virus stimulus, luciferase, 10K MLSCN set, TLR/RLR signaling modifier project, primary screen (AID 602276;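 active means inhibition at or above 50% at 10 µM; inactive means inhibition below 50%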;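 further: firefly luciferase from ISG56 promoter only with Renilla not read in this screen; 0% = Sendai virus plus DMSO and 100% = medium plus DMSO without virus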); conditions: HEK293 RL24 IRF3 luciferase reporter, at 10 µM, stronger effect = higher value
[8] = TLR3 IRF3 reporter activation blockers – cell-based, poly I:C stimulus, luciferase, 10K MLSCN set, primary screen (AID 602277;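 active means inhibition of the reporter signal at or above 50%; inactive means inhibition below 50%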); conditions: HEK293-TLR3 RL24 IRF3 luciferase reporter, at 10 µM, stronger effect = higher value

Voltage-gated potassium channel subunit beta-2 (Rattus norvegicus), sequence (P62483 whole entry, looked up): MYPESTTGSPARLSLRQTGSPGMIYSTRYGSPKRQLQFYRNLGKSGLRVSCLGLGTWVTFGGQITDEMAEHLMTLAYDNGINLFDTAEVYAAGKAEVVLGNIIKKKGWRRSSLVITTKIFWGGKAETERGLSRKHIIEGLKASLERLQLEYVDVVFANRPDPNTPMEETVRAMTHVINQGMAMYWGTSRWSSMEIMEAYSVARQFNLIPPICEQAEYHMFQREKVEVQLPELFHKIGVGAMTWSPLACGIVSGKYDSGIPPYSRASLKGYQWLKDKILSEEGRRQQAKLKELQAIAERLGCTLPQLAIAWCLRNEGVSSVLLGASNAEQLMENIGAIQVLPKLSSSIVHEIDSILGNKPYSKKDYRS
Alpha-2C adrenergic receptor (Homo sapiens), sequence (P18825 whole entry, looked up): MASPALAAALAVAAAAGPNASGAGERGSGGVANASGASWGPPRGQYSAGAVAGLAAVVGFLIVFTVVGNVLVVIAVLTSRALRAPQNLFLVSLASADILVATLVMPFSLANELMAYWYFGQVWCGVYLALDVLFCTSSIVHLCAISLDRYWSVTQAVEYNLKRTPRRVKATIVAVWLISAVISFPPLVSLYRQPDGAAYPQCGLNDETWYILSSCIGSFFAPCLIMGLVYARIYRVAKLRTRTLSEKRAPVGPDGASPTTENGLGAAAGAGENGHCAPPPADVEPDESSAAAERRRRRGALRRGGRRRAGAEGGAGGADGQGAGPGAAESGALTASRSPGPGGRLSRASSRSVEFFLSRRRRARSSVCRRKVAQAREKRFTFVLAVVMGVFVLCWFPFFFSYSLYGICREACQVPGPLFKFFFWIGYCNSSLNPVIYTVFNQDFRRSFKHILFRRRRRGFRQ

Row | Structure (SMILES) | cell count [1] | inhibition [1] | inhibition of aggregation [2] | nuclei count [2] [%] | inhibition [3] | nuclei count [3] [%] | fluorescence slope [4] | NADPH fluorescence slope [5] | slope [6] | inhibition [7] | inhibition [8]
1 | Cc1c(NS(=O)(=O)c2ccc3c(c2)n(C)c(=O)n3C)c(=O)n(-c2ccccc2)n1C | 582 | 2.7% (inactive) | -2% (inactive) | 99.2 | 28% (inactive) | 93 | -0.616 (inactive) | 1.5e-05 (inactive) | 0.00372 (inactive) | 15.8% (inactive) | 13.4% (inactive)
2 | CCOC(=O)c1ccc(-n2c(C)nc3c(cnn3-c3ccccc3C)c2=O)cc1 | 654 | 6.9% (inactive) | -46.9% (inactive) | 102 | 11.9% (inactive) | 108 | -0.543 (inactive) | -6.1e-06 (inactive) | 0.00553 (inactive) | -2.92% (inactive) | 3.65% (inactive)
3 | CCOC(=O)N1CCN(c2nc(-c3ccc(Cl)cc3)cs2)CC1 | 256 | 7.4% (inactive) | 7.8% (inactive) | 80.8 | -94.3% (inactive) | 113 | -0.35 (inactive) | -3.8e-05 (inactive) | 0.00625 (inactive) | -3.5% (inactive) | -38.7% (inactive)
4 | CC1=C(C(=O)Nc2ccccc2C)C(c2ccc(C)o2)N2C(=O)CSC2=N1 (stereo not drawn) | 642 | -16.7% (inactive) | 0% (inactive) | 106 | -5.9% (inactive) | 95.6 | -0.44 (inactive) | -1.8e-05 (inactive) | 0.00436 (inactive) | 16.5% (inactive) | 21.5% (inactive)
5 | COc1cc2c(cc1OC)CN(C(=O)CSc1nnc3scc(-c4ccccc4)n13)CC2 | 548 | -0.3% (inactive) | 12.8% (inactive) | 98.2 | -28.8% (inactive) | 109 | -0.515 (inactive) | -2.7e-05 (inactive) | 0.00728 (inactive) | 1.32% (inactive) | 16.8% (inactive)
6 | Cc1c(NC(=O)c2ccc(COc3ccc4ccccc4c3)o2)c(=O)n(-c2ccccc2)n1C | 417 | 2.2% (inactive) | 1.1% (inactive) | 101 | -55.3% (inactive) | 109 | -0.598 (inactive) | -2.6e-05 (inactive) | 0.0029 (inactive) | -13.4% (inactive) | -61.2% (inactive)
7 | Cc1ccc(-c2nc(N)n(C(=O)c3cccnc3)n2)cc1 | 359 | 5.5% (inactive) | -19.9% (inactive) | 113 | -110% (inactive) | 109 | -0.339 (inactive) | -5.3e-06 (inactive) | 0.00801 (inactive) | 0.795% (inactive) | 22.5% (inactive)
8 | Cc1ccccc1OCc1nc2ccccc2c(=O)n1/N=C/c1ccco1 | 373 | -13.1% (inactive) | 4% (inactive) | 57.5 | -47.5% (inactive) | 85.3 | -0.46 (inactive) | -4.6e-05 (inactive) | 0.00374 (inactive) | -5.07% (inactive) | -33% (inactive)
9 | Cc1ccc(C)c(N2CCN(CCCNC(=O)Cn3cc4c(n3)CCC(C)C4)CC2)c1 (stereo not drawn) | 554 | 9.9% (inactive) | -8.9% (inactive) | 90.9 | 29.9% (inactive) | 106 | -0.574 (inactive) | -2.4e-05 (inactive) | 0.00559 (inactive) | 13.6% (inactive) | 41% (inactive)
10 | OCCNCC(O)Cn1ccc2ccccc21 (stereo not drawn) | 410 | -8.2% (inactive) | -0.3% (inactive) | 84.3 | -53.1% (inactive) | 181 | -0.624 (inactive) | -5e-05 (inactive) | 0.007 (inactive) | 12.3% (inactive) | 16.7% (inactive)
11 | O=C1C2C3C=CC(C3)C2C(=O)N1Cc1ccccc1 (stereo not drawn) | 480 | -9.2% (inactive) | -2.3% (inactive) | 102 | 40.2% (inactive) | 74.3 | -0.618 (inactive) | -6.1e-05 (inactive) | 0.00345 (inactive) | -1.99% (inactive) | -2.25% (inactive)
12 | CCCCn1c(CN2CCN(c3ccc(F)cc3)CC2)nc2c1c(=O)n(C)c(=O)n2C | 574 | 14.4% (inactive) | 1.3% (inactive) | 90.1 | -6.8% (inactive) | 82.5 | -0.53 (inactive) | -3.3e-05 (inactive) | 0.00657 (inactive) | 1.37% (inactive) | 3.77% (inactive)
13 | Cc1ccccc1-c1nc(CS(=O)(=O)CC(=O)NCc2ccccc2)c(C)o1 | 642 | 2.8% (inactive) | -36.7% (inactive) | 75.5 | 16.5% (inactive) | 106 | -0.532 (inactive) | -2.1e-05 (inactive) | 0.00661 (inactive) | 9.9% (inactive) | 24.3% (inactive)
14 | CCOC(=O)Cc1csc(NC(=O)CSc2nnc(C3CC3)n2C)n1 | 670 | -11.2% (inactive) | 2.2% (inactive) | 110 | 18.1% (inactive) | 102 | -0.265 (inactive) | -5.6e-05 (inactive) | 0.0044 (inactive) | 10.5% (inactive) | 17.5% (inactive)
15 | O=C(NCc1ccccc1)C1CCN(S(=O)(=O)N2CCCCCC2)CC1 | 639 | 0% (inactive) | -6.3% (inactive) | 106 | -19.7% (inactive) | 112 | -0.473 (inactive) | 5.6e-05 (inactive) | 0.00906 (inactive) | -9.73% (inactive) | -4.63% (inactive)
16 | CCCc1cc(Nc2cccc(OC)c2)n2ncnc2n1 | 708 | -9.9% (inactive) | -22.9% (inactive) | 100 | -8.3% (inactive) | 111 | -0.321 (inactive) | -3e-05 (inactive) | 0.00589 (inactive) | 12.1% (inactive) | 16.3% (inactive)
17 | Nc1nonc1-n1nnc(C(=O)c2ccccc2)c1-c1ccccc1 | 412 | -20% (inactive) | 1.5% (inactive) | 110 | 28.1% (inactive) | 103 | -0.571 (inactive) | 7.3e-06 (inactive) | 0.00623 (inactive) | 10.9% (inactive) | 2.08% (inactive)
18 | Cc1cccc(NC(=O)c2cc3ccccc3o2)c1 | 549 | -23% (inactive) | 10.7% (inactive) | 103 | 15.3% (inactive) | 157 | -0.506 (inactive) | 1.8e-05 (inactive) | 0.00578 (inactive) | -17.2% (inactive) | -74.5% (inactive)
19 | COc1ccc(C(=O)c2coc3ccc(O)c(CN4CCCCC4)c23)cc1 | 828 | -6.8% (inactive) | -9.1% (inactive) | 108 | -25.2% (inactive) | 112 | -0.597 (inactive) | -1.2e-05 (inactive) | 0.00458 (inactive) | -9.24% (inactive) | -15.8% (inactive)
20 | Cc1cc(C)c(C(=O)Nc2ccc(S(=O)(=O)Nc3onc(C)c3C)cc2)c(C)c1 | 680 | 0.3% (inactive) | -6.2% (inactive) | 113 | -36.9% (inactive) | 114 | -0.493 (inactive) | -2.1e-05 (inactive) | 0.00709 (inactive) | 18.6% (inactive) | 22.1% (inactive)
21 | O=C(Nc1ccc(F)cc1F)NC1CC(=O)N(Cc2ccccc2)C1 (stereo not drawn) | 664 | 1.6% (inactive) | 22.4% (inactive) | 66.3 | 4.4% (inactive) | 103 | -0.571 (inactive) | -1.6e-05 (inactive) | 0.0068 (inactive) | -12.5% (inactive) | 1.35% (inactive)
22 | O=C(NC1CCCCCC1)c1c(F)c(F)c(F)c(F)c1F | 448 | 1.8% (inactive) | 3.9% (inactive) | 104 | 1.8% (inactive) | 118 | -0.299 (inactive) | -1.4e-05 (inactive) | 0.00585 (inactive) | 1.12% (inactive) | 12.3% (inactive)
23 | O=c1c2ccc(-c3nnc4n3-c3ccccc3SC4)cc2nc2n1CCCCC2 | 473 | -1.1% (inactive) | 9% (inactive) | 111 | -41.6% (inactive) | 116 | -0.414 (inactive) | -3.1e-05 (inactive) | 0.00551 (inactive) | 11.2% (inactive) | 14.5% (inactive)
24 | CC(=O)N1CCc2cc(S(=O)(=O)CCC(=O)Nc3cccc(F)c3)ccc21 | 331 | -1.4% (inactive) | 0.3% (inactive) | 126 | -19.8% (inactive) | 112 | -0.369 (inactive) | -4e-05 (inactive) | 0.00334 (inactive) | 7.41% (inactive) | 19.1% (inactive)
25 | S=C(c1ccc(N2CCOCC2)cc1)N1CCCCC1 | 375 | -1.3% (inactive) | 4.1% (inactive) | 111 | -68.1% (inactive) | 111 | -0.535 (inactive) | -2e-05 (inactive) | 0.00689 (inactive) | -29.8% (inactive) | -15.7% (inactive)
26 | CCOc1ccc2nc(Nc3nc4c(c(=O)[nH]3)CCC4)nc(C)c2c1 | 612 | 0.8% (inactive) | -12.1% (inactive) | 112 | -9.2% (inactive) | 110 | -0.429 (inactive) | -5.3e-05 (inactive) | 0.00628 (inactive) | -19.8% (inactive) | -83.1% (inactive)
27 | CCOC(=O)Cc1csc(NC(=O)CSc2nnc(C(C)C)n2CC)n1 | 812 | -6.2% (inactive) | 13.4% (inactive) | 89.5 | -33.7% (inactive) | 119 | -0.317 (inactive) | 1.9e-05 (inactive) | 0.00691 (inactive) | 18.4% (inactive) | 21.8% (inactive)
28 | CN(C1CCCCC1)S(=O)(=O)c1ccc(S(=O)(=O)N2CCCC2)cc1 | 737 | -10.5% (inactive) | -9.6% (inactive) | 100 | -78.3% (inactive) | 126 | -0.432 (inactive) | -2.1e-05 (inactive) | 0.00521 (inactive) | 16.1% (inactive) | 21.2% (inactive)
